These results are taken from publication PMC8384837, “Expanding the binding specificity for RNA recognition by a PUF domain”.

The target of this assay is PUM1 PUF domain R5-GHA (Homo sapiens, UniProt Q14671 828-1176, C1007G;R1008H;Q1011A). Nature of the assay: yeast three-hybrid, YBZ-1, SC-Leu-His + 0.5 mM 3-AT, 4 days. The note with it: tags: N-Gal4 AD-HA kept; label: inside an RPR1-promoter hybrid RNA with tandem MS2 sites; ssRNA. Summed up: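 Each repeat of the Pumilio-1 PUF domain was randomized at its three base-contacting residues, and these libraries were co-expressed from a centromeric plasmid with matching RNA elements in strain YBZ-1. After four days on SC-Leu (input) or SC-Leu-His + 0.5 mM 3-AT (selection), the repeat regions were PCR-amplified and Illumina-sequenced. The interaction score compares variant frequency between input and selection as a log change, computed in log2 with a pseudocount of 1 for absent variants.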
“GGCUAGAACUAGUGGAUCCCCCGGCGCCCGGCGGCUCGAGCCCGGGUAAGUGUUAAUAGUCUGCAUGCCGCCGGGCGCCAUGCCUGCAGGUCGACUCUAGAAAACAUG”: the binding signal is 2.33 log2 enrichment (interaction score).

“GGCUAGAACUAGUGGAUCCCCCGGCGCCCGGCGGCUCGAGCCCGGGUAAGUGUGAAUAGUCUGCAUGCCGCCGGGCGCCAUGCCUGCAGGUCGACUCUAGAAAACAUG”: the binding signal is 3.2 log2 enrichment (interaction score).

For the sequence “GGCUAGAACUAGUGGAUCCCCCGGCGCCCGGCGGCUCGAGCCCGGGUAAGUGUAAAUAGUCUGCAUGCCGCCGGGCGCCAUGCCUGCAGGUCGACUCUAGAAAACAUG”, the binding signal was 3.68 log2 enrichment (interaction score).
